Source: PubChem BioAssay
NFkB transloc pot = enhances IL-1B driven NFkB nuclear translocation; HUVEC IL-1B NFkB p65 nuclear translocation imaging; 0.3% of 94,000 active; AID 819; activation, % at 2 µM;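 active = activation above 40%, about the mean plus 3 SD, also judged a hit on visual image review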;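 also: percent activation is computed from the nuclear over cytoplasmic p65 intensity ratio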
IL1B NFkB inh = blocks IL-1B driven NFkB nuclear translocation in HUVEC cells | HUVEC IL-1B NFkB p65 nuclear translocation imaging | inhibition, % at 2 µM | 0.43% of 94,000 active;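 active = inhibition above about 30% together with a positive call from visual inspection of the well image, limit read from the data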;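 also: nuclear over cytoplasmic p65 intensity ratio measured by imaging; 0% = IL-1B stimulated DMSO wells and 100% = unstimulated DMSO wells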
HUVEC tox TNFa = HUVEC cytotoxicity counter-screen, TNF alpha stimulated | 0.17% of 93,000 active | HUVEC TNFalpha-stimulated, Hoechst cell count, imaging | cell count reduction, % at 2 µM;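 active = cell count reduction exceeding the screen mean by over 5 SD, scaled to untreated wells per plate, cut at about 78% in these data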;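 also: cells counted after 24 h of TNF alpha exposure following the 1 h pretreatment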
IL1B cytotox = toxic to HUVEC cells under IL-1B stimulation. 0.41% of 94,000 active. cell count reduction, % at 2 µM. HUVEC cell count loss, Hoechst imaging, IL-1B stimulated;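 active = cell count reduction more than 3 SD above the screen-wide mean, cut at about 70% in these data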;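 also: normalized per plate to untreated control cells as the no-loss baseline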
VCAM1 TNFa inh = reduces TNF alpha induced VCAM1 expression in HUVEC | HUVEC TNFa-induced VCAM-1 immunofluorescence, high-content imaging | inhibition, % at 2 µM | 0.48% of 95,000 active;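 active = inhibition above the batch mean plus 3 SD, with images confirmed as a hit by eye, cut at about 37% in these data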;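 also: 0% = TNF-stimulated DMSO wells and 100% = unstimulated control wells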
* hit, by the source's call; nt = no result given. The list is not random: actives were taken first. Their share in the collection is about 1.5%.

SMILES	NFkB transloc pot	IL1B NFkB inh	HUVEC tox TNFa	IL1B cytotox	VCAM1 TNFa inh
O=C(CCn1c(=O)oc2ccccc21)N1CCN(C(c2ccccc2)c2ccccc2)CC1	-3.4	3.4	-6.8	8.9	-8.0
O=C(/C(=C/c1ccc(Cl)cc1)c1nc2ccccc2[nH]1)c1cccs1	-11.9	11.9	-6.0	0.7	52.4*
O=C(c1ccccc1)N1CCN(C(=O)c2cc3ccccc3o2)CC1	15.6	-15.6	-3.6	-1.9	22.3
Cc1ccc(C)c2[nH]c(=O)c(CCNC(=O)c3ccc(Br)o3)cc12	-42.8	42.8*	-33.3	-11.2	-22.4
CC(=O)Oc1cccc(N2C(=O)C3C(C2=O)C2C=CC3C23CC3)c1 (stereo unspecified)	-10.0	10.0	-2.1	-24.7	10.1
CCc1cccc(CC)c1NC(=O)C1SC(=Nc2ccccc2C)C(c2nc3ccccc3s2)=C1N (stereo unspecified)	12.8	-12.8	-2.9	-3.9	59.1*
Cc1cc(C)c2cc(CN(CC3CCCO3)C(=O)NC3CCCCC3)c(=O)[nH]c2c1 (stereo unspecified)	8.2	-8.2	-7.8	-12.7	-3.6
N#CCSc1nc2scc(-c3cccs3)c2c(=O)n1CCc1ccccc1	-5.8	5.8	21.8	-17.7	-18.9
C=CCc1ccccc1OCC(O)CNC (stereo unspecified)	3.5	-3.5	93.6*	-16.1	56.4*
O=C(N/N=C/c1cccc(Oc2ccc([N+](=O)[O-])cc2[N+](=O)[O-])c1)c1cncc(Br)c1	9.8	-9.8	-1.3	-3.9	-12.2
O=C(COC(=O)C1(c2ccccc2F)CCCC1)NC1CCS(=O)(=O)C1 (stereo unspecified)	12.1	-12.1	0.7	-10.3	95.3*
CN(C)S(=O)(=O)c1cccc(C(=O)OCC(=O)Nc2ccccc2OC(F)F)c1	-6.1	6.1	-21.0	-2.5	-16.4
C#CCOc1ccc(Cl)cc1/C=N/O	16.3	-16.3	-4.0	12.4	-0.4
O=C(OCn1ncc(Cl)c(Cl)c1=O)c1ccc(F)cc1	-93.2	93.2*	4.2	28.8	11.2
Cc1cc(NS(=O)(=O)c2ccc(NC(=O)CCCOc3ccc(Cl)cc3)cc2)no1	-9.0	9.0	-28.2	-29.6	4.0
CCN(CC)CCCn1c(=S)[nH]c2cc(Cl)ccc2c1=O	0.4	-0.4	-3.1	78.5*	1.6
N#Cc1nc(-c2ccco2)oc1N1CCOCC1	-16.3	16.3	-30.8	-76.6	40.0*
O=C1Nc2ccc(S(=O)(=O)N3CCOCC3)c3cccc1c23	9.3	-9.3	-22.9	3.1	89.2*
Cc1nn(Cc2ccccc2)c(C)c1NC(=O)CSc1nc2sc3c(c2c(=O)n1C)CCC3	5.3	-5.3	-22.7	-6.2	1.8
Cc1cc(C(=O)NN)c2cc(Br)ccc2n1	-3.9	3.9	51.5	19.3	55.9*
COc1cccc(C(=O)Nc2cccc(-c3nc4ncccc4o3)c2C)c1	-1.0	1.0	68.9	9.6	94.0*
O=C(c1cc2ccccc2o1)N1CCN(c2ccccc2Cl)CC1	-18.2	18.2	-18.6	92.8*	-13.1
Cc1ccc(C(=O)O/N=C/c2c(C(F)(F)F)nn(C)c2Sc2ccc(Cl)cc2)cc1	19.5	-19.5	6.5	12.0	-10.6
O=C(Nc1ccc(NC(=O)C2CC2)cn1)c1ccccc1Cl	-9.9	9.9	-2.3	88.3*	2.5
O=C(NCC1CCCO1)NC1CCCCC1 (stereo unspecified)	-20.3	20.3	0.4	94.0*	-3.4
SMILES	NFkB transloc pot	IL1B NFkB inh	HUVEC tox TNFa	IL1B cytotox	VCAM1 TNFa inh
CCOC(=O)c1sc2cc([N+](=O)[O-])cc(SCC(=O)OC)c2c1N	50.7*	-50.7	-12.9	9.0	5.8
COC(=O)Oc1ccc(/C=N/NC(=O)CSCc2ccccc2Br)cc1OC	-14.9	14.9	2.4	5.7	9.2
O=C1NC(Nc2ccccn2)(C(F)(F)F)C(=O)N1c1ccc(F)cc1 (stereo unspecified)	7.1	-7.1	3.8	-37.8	2.7
COc1ccc(-c2nnc(SC(C)C(=O)Nc3cccc(Cl)c3)o2)cc1 (stereo unspecified)	11.6	-11.6	-5.6	-14.6	13.8
CC(C)(C)Nc1nc(Oc2ccc(=O)n(-c3ccccc3)n2)nc(N2CCOCC2)n1	10.4	-8.1	-29.0	-39.6	-9.6
Cc1noc(C)c1CSc1nc2sc(C)c(C)c2c(=O)n1-c1ccccc1	-4.9	4.9	9.7	-2.2	-6.1
CCc1cccc(C)c1NC(=O)C1C2CCC(O2)C1C(=O)O (stereo unspecified)	18.4	-18.4	1.5	-150.0	14.0
COc1ccc(C(=O)c2ccc(OC)c(N)c2)cc1N	70.0*	-70.0	12.7	-12.7	19.7
O=C(O)c1cn(-c2ccc(F)c(F)c2)c2c(F)c(F)c(F)c(F)c2c1=O	6.1	-6.1	16.9	-26.4	0.2
COc1ccc(-c2nnn(CC(=O)NCCc3c[nH]c4ccccc34)n2)cc1OC	-4.0	4.0	-11.9	-24.9	-2.9
COc1ccc(CCNS(=O)(=O)c2ccc(N3CCCC3=O)cc2)cc1	-0.6	0.6	-30.7	-33.3	-27.3
COc1ccc2c(c1)CCc1c(C(=O)N3CC4(C)CC3CC(C)(C)C4)noc1-2 (stereo unspecified)	5.8	-5.8	8.1	-58.2	90.6*
FC(F)(F)c1cnc(Oc2ccccc2-c2nnco2)c(Cl)c1	-6.9	6.9	3.2	-8.5	9.9
Cc1cc(N2CCCC2=O)c(N)cc1N	-7.8	7.8	-7.6	14.9	5.3
CN(C)c1nc(N(C)C)nc(N(C#N)CCOc2ccccc2)n1	9.8	-9.8	-2.9	1.3	97.2*
CCCc1nc(-c2cc3ccc(C)cc3[nH]c2=O)no1	-7.9	7.9	-21.8	84.3*	-14.3
COc1ccc2sc3c(=O)[nH]c4ccccc4c3c2c1	43.4*	-43.4	12.8	-39.5	28.6
COc1ccc(CN2CCCCC2C(=O)Nc2ccc(OC)c(OCC(C)C)c2)cc1OC (stereo unspecified)	-2.0	2.0	-10.1	2.3	96.7*
O=C(CN1CCN(c2ccccn2)CC1)Nc1ccc(F)cc1	10.7	-10.7	-22.6	9.4	4.7
O=S(=O)(NCCn1ccc2ccccc21)c1ccccc1	8.2	-8.2	-9.5	10.4	-12.5
O=C(Nc1ccc2nc(-c3ccc(Br)o3)[nH]c2c1)c1cccs1	-98.6	98.6*	-13.2	83.8*	-29.2
COc1cc2c(cc1OC)CN(C(C)C(=O)Nc1ccc(NC(C)=O)cc1)CC2 (stereo unspecified)	9.5	-9.4	-3.7	0.3	-19.6
CCN1C(=O)/C(=C/N(C(C)=O)c2ccccc2)N(c2ccccc2)C1=S	-43.0	43.0*	-15.5	-28.6	9.7
CCN(CC)S(=O)(=O)c1cccc(C(=O)N[C@H](C(=O)OCC(N)=O)C(C)C)c1	-34.2	34.2*	35.7	26.0	11.5
CCCC(c1nnnn1CCOC)N1CCN(C(=O)c2ccco2)CC1 (stereo unspecified)	nt	nt	6.2	nt	-15.8
Cc1cc(C)nc(N(C#N)CCOc2ccccc2)n1	0.3	-0.3	7.0	-38.6	16.4
COC(=O)c1ccccc1Sc1c(/C=N/OC(=O)c2ccccc2)c(C(F)(F)F)nn1C	-44.5	44.5*	30.9	30.4	5.1
CN=c1sc2ccccc2n1CC(O)COc1ccccc1 (stereo unspecified)	3.3	-3.3	69.6	-2.5	75.0*
O=C(CN1CCN(c2ccccn2)CC1)Nc1ccccc1	40.5*	-40.5	-30.7	-31.3	5.0
